MITF primary: human MITF inhibition, primary screen. O75030. AlphaScreen MITF homodimerization, bead proximity signal. inhibition, % at 2.6 µM. 650,000 tested, 0.91% active. AID 1259374; in the data active = inhibition above about 50%;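 also: 0% = vehicle wells with protein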
GPR151 ag: activates the human receptor GPR151 | Q8TDV0 | PathHunter beta-arrestin GPR151 cells, luminescence | activation, % at 11.2 µM | 650,000 tested, 1% active | AID 1508602; in the data active = activation above about 4.9%;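 also: 0% = median of compound wells and 100% = cells with positive control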
Target sequence (Q8TDV0 whole entry, looked up): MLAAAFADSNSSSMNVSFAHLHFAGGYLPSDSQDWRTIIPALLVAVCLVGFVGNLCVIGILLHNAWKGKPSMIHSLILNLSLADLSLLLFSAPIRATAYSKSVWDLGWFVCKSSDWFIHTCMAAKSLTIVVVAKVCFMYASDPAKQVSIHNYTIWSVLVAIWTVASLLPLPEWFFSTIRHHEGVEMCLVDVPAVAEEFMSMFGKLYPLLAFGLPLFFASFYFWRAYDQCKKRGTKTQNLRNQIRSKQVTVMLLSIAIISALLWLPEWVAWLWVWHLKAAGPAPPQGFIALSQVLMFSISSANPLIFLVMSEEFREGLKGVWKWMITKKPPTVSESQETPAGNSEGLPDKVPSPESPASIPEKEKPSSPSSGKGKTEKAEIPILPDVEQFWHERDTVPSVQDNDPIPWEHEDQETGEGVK
FBW7 act: human FBW7 E3 ligase activation, primary screen. Q969H0. AlphaScreen FBW7–phospho-cyclin E peptide binding, activator screen. normalized activity (activation), % at 26.1 µM. 650,000 tested, 0.13% active. AID 1259310; in the data active = normalized activity above about 1.9%;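 also: purified mutant Fbw7 with reduced substrate affinity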
TEAD-YAP inh: TEAD-YAP interaction inhibition. HEK-TIYL cells, TEAD-Gal4/YAP UAS-luciferase luminescence. inhibition, % at 9.12 µM. 640,000 tested, 1.4% active. AID 1259422; in the data active = inhibition above about 32%;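 also: 0% = median of test compound wells and 100% = reference inhibitor wells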
GPR151 conf act: confirmation of human GPR151 activators; shares compounds with GPR151 ag; GPR151 PathHunter beta-arrestin cells, luminescence, 90 min; % of EA-reagent control over plate median; activation, % at 11.2 µM; 6,700 tested, under 10 active; AID 1508609;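 active = mean percent activation across replicates above the confirmation screen cutoff of 4.91%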
GPR119 ag: activates human GPR119 in a GPR151 counter-screen; GPR119 PathHunter beta-arrestin cells, luminescence, 90 min; 0 = compound-well median, 100 = enzyme-acceptor control; 6,700 tested, 0.3% active; shares compounds with GPR151 ag; activation, % at 11.2 µM;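 active = mean percent activation in the counterscreen above 29.09%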;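 also: counterscreen on off-target GPR119 to flag nonselective hits from the GPR151 activator screen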
* marks the source's active call; other numbers are inactive results; nt = no result shown. An excerpt weighted towards active compounds, which were near 3.4% of everything screened.

SMILES | MITF primary | GPR151 ag | FBW7 act | TEAD-YAP inh | GPR151 conf act | GPR119 ag
C/C(=N/NC(N)=S)c1ccccc1[N+](=O)[O-] | -2 | 5.6* | 0 | 6 | -1 | -8
CC(C)C(=O)Nc1ccc(NC(=O)c2ccccc2Cl)nc1 | 2 | 6.9* | 0 | -39 | 1 | 9
CS(=O)(=O)N1CCN(c2ccc(C(=O)N3CCOCC3)cc2[N+](=O)[O-])CC1 | 13 | 7.6* | 1 | 5 | 0 | 1
O=C(COc1ccccc1Cl)NNC(=O)c1ccc(F)cc1 | 15 | 0 | 0 | 0 | nt | nt
CC1CCN(CC(O)C(F)(F)F)CC1 (centres undefined) | 3 | 1 | 0 | -5 | nt | nt
O=C(CN(C(=O)c1csnn1)c1ccc(F)cc1)NCc1ccccc1 | 8 | 5.6* | 0 | -2 | -1 | -6
COc1ccc(-n2nnc3c(SCC(=O)Nc4ccc(C(C)=O)cc4)ncnc32)cc1 | 18 | 2 | 1 | -3 | nt | nt
O=C(/C=C\c1ccc([N+](=O)[O-])cc1)Nc1nnc(-c2ccccc2)o1 | 0 | 0 | 0 | -6 | nt | nt
CCn1c(SCC(=O)NC(=O)Nc2ccc3c(c2)OCCO3)nnc1-c1cccs1 | -1 | 0 | 0 | -4 | nt | nt
O=C(Nc1c2c(nn1-c1ccc([N+](=O)[O-])cc1)CSC2)c1ccc(Br)o1 | 8 | 5.2* | 0 | 14 | -1 | -4
Cn1nc(-c2ccnc(Nc3ccc(N4CCOCC4)cc3)c2)cc1Nc1ccccc1 | -4 | 5.7* | 0 | -5 | 0 | -6
Cc1ccc(N(C(C)C(=O)NC2CCCCCC2)S(C)(=O)=O)cc1C (centres undefined) | 5 | 0 | 0 | 4 | nt | nt
O=[N+]([O-])c1ccc(O)c(/C=N/Nc2ncccc2[N+](=O)[O-])c1 | 5 | 0 | 0 | -3 | nt | nt
O=C(Cn1c(=O)oc2ccccc21)NCc1ccc(F)cc1 | 15 | 1 | 0 | -4 | nt | nt
O=C(NCc1n[nH]c(=S)n1-c1ccccc1Cl)c1ccccc1F | 2 | 6.7* | 0 | 4 | 2 | 3
O=C1CCCN1CCCNc1nc(Nc2ccc(N3CCOCC3)cc2)nc2c1ncn2CCN1CCCC1=O | -3 | 11* | 0 | -2 | 0 | -5
O=C(Nc1ccon1)c1sc2cc(F)ccc2c1Cl | 10 | -2 | 1 | -41 | nt | nt
Cc1ccn2c(c1)nc1cc([N+](=O)[O-])ccc12 | -7 | -2 | 0 | -54 | nt | nt
CC(C)(CO)CN1CCCC(C(=O)Nc2cccc(-c3ccc(F)cc3)c2)C1 (centres undefined) | -18 | 6.2* | 1 | -5 | -1 | -15
COc1ccc2c(c1)O[C@H](c1ccc3c(c1)OCO3)C(OC(=O)N[C@H]1CCCc3ccccc31)C2=O (some centres undefined) | -21 | 5.3* | 0 | nt | 0 | 5
CCN(CC1CCCO1)C(=S)NC(=O)c1ccc(OC)c(I)c1 (centres undefined) | 5 | -1 | 0 | -3 | nt | nt
CCN1CCCC1CNC(=O)NC1CC(=O)N(c2ccc(C)c(C)c2)C1 (centres undefined) | 4 | 7.0* | -1 | -13 | 0 | 3
COC(=O)c1ccc2c(=O)n(Cc3ccc(C(=O)NC4CCCCCC4)cc3)c(=S)[nH]c2c1 | -10 | 6.0* | 0 | -7 | -2 | -21
CCOC(=O)c1ccc2c(c1)C1C=CCC1C(c1ccc(F)cc1)N2 (centres undefined) | 8 | -1 | 0 | 4 | nt | nt
CN(Cc1ccccc1)C(=O)c1cc(-c2ccccc2O)no1 | 7 | -1 | 0 | -11 | nt | nt
SMILES | MITF primary | GPR151 ag | FBW7 act | TEAD-YAP inh | GPR151 conf act | GPR119 ag
O=C(Nc1ncc(C(O)(C(F)(F)F)C(F)(F)F)s1)c1ccccc1Cl | 0 | 6.6* | 0 | -44 | 2 | 3
CCn1ccnc1CN1CCN(Cc2ccc(C)cc2)C(CCO)C1 (centres undefined) | 21 | 3 | 0 | 1 | nt | nt
CCc1ccc(-n2c(=S)sc3c(=O)n(-c4ccc(F)cc4)c(SCc4ccccc4Cl)nc32)cc1 | 10 | 0 | 0 | 4 | nt | nt
CCCCCCCC(=O)Nc1ccc(C(=O)Nc2ccc(Cl)cc2C)cc1 | 10 | 2 | 0 | 0 | nt | nt
COc1ccccc1Oc1nnnn1-c1ccc(C(=O)O)cc1 | 8 | -1 | 0 | -6 | nt | nt
O=C(Nc1ccc(Br)cc1)c1cccc(N2C(=O)C3CCCCC3C2=O)c1 (centres undefined) | 2 | 7.5* | 0 | -8 | 0 | 4
Cc1nc2c(c(C)nn2C)c(C)c1CCC(=O)O | -8 | 0 | 0 | -2 | nt | nt
